Only some compounds are listed: those with a hit (about 12% of all), similar ones and a draw of the others.
Pf growth 96h: inhibits malaria parasite growth, 96 h; P. falciparum luciferase reporter growth, 96 h; Potency, µM (titrated, usually from 28.7 µM), inactives show at the highest dose activity change, negative = inhibition, hits mostly inhibitors; 320,000 compounds, 6.9% hits; AID 504834; note: % is set by controls: 0 for no effect and ±100 for the full control effect
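P. falciparum expressing integrated firefly luciferase, in erythrocytes at 2% hematocrit, 0.05% parasitemia, incubated with compounds 96 h at 37 C, 5% CO2. Growth inhibition read as loss of luminescence; two-generation exposure targets delayed-death apicoplast inhibitors.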
SARS PLP yeast: SARS-CoV PLP inhibition in yeast. Potency, µM (doses to about 32.9 µM), for inactives: at the highest dose activity, positive = growth rescue, most hits filed as activators. AID 485353. S. cerevisiae expressing SARS-CoV PLpro, growth rescue. 330,000 compounds, 0.19% hits; calls by dose curve; note: 0% is about no effect; nearly all actives have a fitted effect of over 55% in size
Pf growth 48h: inhibits P. falciparum growth in the first generation, 48 h; P. falciparum luciferase growth in erythrocytes, 48 h; Potency, µM (titrated, usually from 28.7 µM), inactives show top-dose activity change, negative = inhibition, most hits filed as inhibitors; 310,000 compounds, 5.9% hits; note: % is set by controls: 0 for no effect and ±100 for the full control effect
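In quantitative HTS format, infected erythrocytes bearing luciferase-reporter parasites were treated for a single generation at 37 C. Luminescence after adding detection reagent served as the growth measure.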
Sm TGR inh: blocks Schistosoma mansoni thioredoxin glutathione reductase. Q962Y6. purified TGR, DTNB reduction, TNB absorbance 405 nm. Potency, µM (top dose mostly 114 µM), for inactives: at the top dose activity change, negative = inhibition, usual class: inhibitors. 360,000 compounds, 3% hits. AID 485364; note: % is set by controls: 0 for no effect and ±100 for the full control effect; nearly all actives have a fitted effect of over 60% in size
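First, TGR (20 nM dispensed) and NADPH were mixed with compound. Second, a 15 min room-temperature incubation followed. Third, further NADPH and then DTNB were added to start the reaction. Finally, TNB absorbance was monitored kinetically.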
Starred values were filed as active, the others as inactive; ? = inconclusive; nt = not tested or not shown; [ ] = remark or other dose. Unless noted, calls come from the whole dose curve; as a rule, active = well fitted curve in the direction sought with a large enough effect; inconclusive = small, poorly fitted or top-dose-only effect, or another doubt; inactive = no such curve, though single readings can be large; an effect the other way counts as inactive or inconclusive. Potency is the fitted concentration of half-maximal effect.

SMILES | Pf growth 96h | SARS PLP yeast | Pf growth 48h | Sm TGR inh
CC(C)(C)c1cc(C(=O)NC2CC2)n(Cc2ccc(F)cc2)n1 | ? | 1% | ? | 11%
Cc1nn(C)c(C)c1S(=O)(=O)N1CCC(C(=O)NC2CCCCC2)CC1 | 9.3µM* | 3% | 5% | 1%
Cc1ccc(CSc2nnc3[nH]c(=O)cc(C)n23)cc1 | nt | nt | nt | 0%
CC(C)(C)Nc1nc(NC(C)(C)C)nc(-n2ccnc2)n1 | ? | -4% | 1.3µM* | 1%
O=C1CN(C(=O)CN2C(=O)NC(c3ccccc3)(c3ccccc3)C2=O)c2ccccc2N1 | nt | 2% | nt | nt
CCN1/C(=C\C=C2\C(=O)N(c3ccccc3)C(=S)N2C)Sc2ccccc21 | 77%[5.75 µM] | 2% | -4% | -3%
CCOC(=O)CSc1nnc2c(n1)C1(C)CCC2C1(C)C (stereo not drawn) | 3.3µM* | 10% | -11% | 1%
Cc1cccc(N2C(=O)CCSC23C(=O)N(Cc2ccc(F)cc2)c2ccccc23)c1 (stereo not drawn) | nt | nt | nt | 0%
O=c1[nH]c(C2CCCN(S(=O)(=O)c3ccc(F)cc3)C2)nc2c1nnn2Cc1ccccc1 (stereo not drawn) | 13%[5.75 µM] | -3% | 13µM* | -36%
COc1ccc2nc(-c3ccccc3)[nH]c2c1 | 12µM* | -24% | 53% | 1%
CCOc1cc(/C=N/NC(=O)CN2CCOCC2)ccc1OCc1ccc(Cl)cc1 | 13µM* | -3% | ? | 2%
Nc1nc(SCC(=O)NC2CCCCC2)n[nH]1 | 3% | -1% | 16% | 2%
CN1CCN(c2ccc(NC(=O)COc3ccccc3)cc2Cl)CC1 | -3% | 3% | 32% | 6%
CC(=O)n1cc([C@H]2C=C(C(=O)N3CCN(Cc4ccccc4)CC3)O[C@@H](OCc3ccc(CO)cc3)C2)c2ccccc21 | 2.9µM* | -3% | ? | 18µM*
Cc1cc(C)cc(N(CC(=O)NCCc2ccc(Cl)cc2)S(=O)(=O)c2c(C)noc2C)c1 | nt | nt | nt | 6%
O=C(NCC1CCN(Cc2ccc(F)cc2)CC1)C1CCCN(c2ncnc3c2nc2n3CCCCC2)C1 (stereo not drawn) | 9.3µM* | -2% | ? | -11%
CCN1CCN(C(=O)c2ccc3c(c2)N(Cc2ccccc2)C(=O)c2ccccc2S3=O)CC1 (stereo not drawn) | ? | -6% | ? | -32%
COc1ccc(NC(=O)CCNS(=O)(=O)c2ccc3c(c2)CCCC(=O)N3)cc1 | nt | nt | nt | -2%
COCCN(CCOC)c1cc(C)c(C#N)c2nc3ccccc3n12 | 10µM* | -4% | ? | 4%
CCc1cccc(CC)c1N(COC)C(=O)Cn1c(C)nc2ccccc21 | nt | nt | nt | 0%
COc1ccc(N=C2C(=Nc3ccc(OC)cc3)N(c3ccc(OC)cc3)C(=S)N2c2ccccc2)cc1 | nt | 14% | 28% | -5%
COc1ccc2[nH]c(C)c(CCNC(=S)Nc3cccc(C)c3)c2c1 | ? | 3% | ? | -10%
Cc1ccc(NC(=O)C2CCN(c3ncnc4sc(C)c(C)c34)CC2)cc1S(=O)(=O)N(C)C | 4.7µM* | -2% | 4.1µM* | 0%
CC(C)(C)c1cnnn1-c1ccc(NC(=O)c2ccc(Br)o2)cc1 | 261% | 14% | 10µM* | -1%
O=C(NC1CCCCC1)C(c1ccc2ncccc2c1)N(Cc1ccc(F)cc1)C(=O)c1cccs1 (stereo not drawn) | 10µM* | -1% | 8.3µM* | 1%
SMILES | Pf growth 96h | SARS PLP yeast | Pf growth 48h | Sm TGR inh
Cc1nc([N+](=O)[O-])c(Br)n1Cc1ccccc1 | -13% | 0% | ? | 2.5µM*
COc1ccc(Cc2nc3ccc(C(=O)NC(C)Cc4ncccc4C)cc3o2)cc1OC (stereo not drawn) | 52% | -1% | ? | -11%
Cn1c(=S)oc2ccccc21 | 10% | 0% | -5% | 6%
Cc1ccccc1NC(=O)CCNS(=O)(=O)c1ccc2c(c1)CCC(=O)N2 | ? | -3% | 34% | 5%
COc1cccc(C(=O)Nc2cccc(-c3nc4ncccc4o3)c2C)c1 | 81% | 2% | 11% | 5%
Cc1cn2c(=O)cc(COC(=O)c3cccc(NC(=O)c4ccccc4C)c3)nc2s1 | nt | nt | nt | 5%
CCOc1ccccc1NC(=O)c1ccc([N+](=O)[O-])cc1 | 49% | 0% | 0% | -1%
COc1ccccc1NC(=O)Nc1ccc(Cc2ccncc2)cc1 | 10% | -1% | 20% | 9%
COc1ccc(CCN(C)C(=O)COC(=O)/C=C/c2ccc(C)o2)cc1OC | ? | 1% | 0% | 16µM*
CCc1nnc2n1N(C(C)=O)C(c1ccc(C(C)(C)C)cc1)=C(C(C)=O)S2 | nt | nt | nt | -12%
CCC(C(=O)NC1CCCC1)N(C(=O)Cn1nnc(-c2ccc(C)o2)n1)c1ccccc1OC (stereo not drawn) | 13% | 2% | ? | -15%
C=C(C)c1cccc(C(C)(C)NC(=O)Nc2cccnc2)c1 | 4.7µM* | 0% | ? | -19%
CC1Cn2c(C(=O)NCc3cccc(Br)c3)cc3cccc(c32)S1 (stereo not drawn) | nt | nt | nt | -1%
CC(C)(C)OC(=O)N1CCC(c2c(C(=O)NCCN3CCOCC3)cnn2-c2ccccc2)CC1 | nt | nt | nt | -1%
COC(=O)Cn1c(C)nc([N+](=O)[O-])c1Br | ? | 2% | ? | 6.3µM*
Cc1c(OC(C)C(=O)NCC(O)c2ccccc2)ccc2c3c(c(=O)oc12)CCC3 (stereo not drawn) | 10µM* | -2% | 13µM* | 2%
COc1ccc(NC(=O)CNc2cccc(C#N)c2)cc1Cl | -21% | -5% | 10% | -12%
Cc1ccc(/C=C/C(=O)OCC(=O)Nc2cccnc2Cl)o1 | nt | -4% | nt | nt
Cc1ccc(S(=O)(=O)N2CCOCC2)cc1NC(=O)COC(=O)Cc1ccccc1 | nt | 4% | nt | nt
Cc1[nH]c2ccccc2c1/C=N/Nc1nc2ccccc2[nH]1 | 3% | -10% | ? | 12%
Cc1ccc(-c2nc(CSCC(=O)NCC3CCCO3)c(C)o2)cc1 (stereo not drawn) | ? | 0% | 19% | ?
CCO[C@H]1OC(C(=O)N2CCN(Cc3ccc4c(c3)OCO4)CC2)=C[C@@H](c2ccc3c(c2)OCO3)[C@@H]1CCCO | 13µM* | 0% | 5.9µM* | 0%
Cc1cc(C)n2nc(C(=O)OCC(=O)N(CC(C)C)C3CCS(=O)(=O)C3)nc2n1 (stereo not drawn) | nt | -3% | nt | nt
O=S(=O)(NC1CCCCCC1)c1cccc2cccnc12 | 5.2µM* | 1% | -7% | 8%

Bioassay records: PubChem, National Center for Advancing Translational Sciences (NCATS)
